# Experimental data taken from publication PMC7819943, “Rice protein-binding microarrays: a tool to detect cis-acting elements near promoter regions in rice”.
# Whole data set: some 35,000 sequences, median “fluorescence intensity (a.u.)” near 10,000, cut for the highest 2% near 52,000. Only a selection was taken, and the highest values are over-represented in it overall.
# Target: T1, OsWOX13 (Oryza sativa, UniProt Q5QMM3 1-267)
# T1 sequence: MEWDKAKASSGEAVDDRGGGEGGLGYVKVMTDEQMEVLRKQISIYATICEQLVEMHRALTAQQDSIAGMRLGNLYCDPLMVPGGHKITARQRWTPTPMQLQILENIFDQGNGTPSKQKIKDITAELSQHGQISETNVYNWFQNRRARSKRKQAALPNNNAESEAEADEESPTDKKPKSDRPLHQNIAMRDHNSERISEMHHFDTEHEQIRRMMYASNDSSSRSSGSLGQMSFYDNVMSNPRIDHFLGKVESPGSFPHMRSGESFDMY
# Assay: protein-binding microarray (RPBM); PBS, 2% BSA, 51.3 ng/ul salmon testes DNA, 50 uM zinc acetate, 200 nM TF, 25 C, 1 h; high values mean tight binding
# Settings: protein: recombinant; tags: N-terminal polyhistidine and DsRed monomer fusion (pET32a); label: CyDye5-dUTP incorporated in the synthesized complementary strand; 3' TTTTT single-stranded linker to array surface; dsDNA, one strand shown
# In short: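 Binding signal here means per-feature fluorescence intensity in arbitrary units. The values were read on an Axon 4000B scanner after a custom Agilent array, double-stranded by primer extension with Cy5-dUTP, was incubated with 200 nM protein at 25 °C for 1 h in PBS with 2% BSA, salmon testes DNA and 50 µM zinc acetate, then washed. The proteins were transcription factors with an N-terminal polyhistidine tag and DsRed, expressed in E. coli BL21-CodonPlus and purified on Ni–NTA.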
row,Sequence,binding signal
1,ATGTACTTAATTCAATTTGTCAAAAGAATTATGTATCCCTCGGAGTCACCTAGTGCAG,3990 fluorescence intensity (a.u.)
2,TATTGATTTGATAAAACTAATTTAGCATTATAAATATTATCGGAGTCACCTAGTGCAG,21300 fluorescence intensity (a.u.)
3,AAACTAACCAGGATCTGGTAATTGGAACGATCCCCATTCCCGGAGTCACCTAGTGCAG,4390 fluorescence intensity (a.u.)
4,ATTTGATTGTATATTGTACTAGTGCTACTACTACGTGGAGCGGAGTCACCTAGTGCAG,60400 fluorescence intensity (a.u.)
5,CTAATAACAAAACAAATTACAGATTTCGCCTGTAATATGCCGGAGTCACCTAGTGCAG,9460 fluorescence intensity (a.u.)
6,AATTTAATCTTTAATTAATTTATTTCTCGCCTCTCTTAACCGGAGTCACCTAGTGCAG,4610 fluorescence intensity (a.u.)
7,CGGCTAATTAATTTATATTTCTATATGTATTGACCCTGTTCGGAGTCACCTAGTGCAG,61100 fluorescence intensity (a.u.)
8,TATAATTGACATGCAATTATAATAACGTGGGTTAAATATACGGAGTCACCTAGTGCAG,33800 fluorescence intensity (a.u.)
9,TTCCGGTTCCTGATTGCTTGCTCCACCGATTGACCGATCGCGGAGTCACCTAGTGCAG,18100 fluorescence intensity (a.u.)
10,ATTGATAAGCCTAATTTAGACATCAAACCAAACCAGCCCTCGGAGTCACCTAGTGCAG,14300 fluorescence intensity (a.u.)
11,CATATGATTAATTAAAATTTTATCATTTAGAACTTGAAAACGGAGTCACCTAGTGCAG,34800 fluorescence intensity (a.u.)
12,ATTGTTGCTGCTGCTGGATTGATTAGTGGTTAAGCAGATTCGGAGTCACCTAGTGCAG,5320 fluorescence intensity (a.u.)
13,TTAATTGATTTGGAAATCCTCTAGTTATCTGGATTAGTTTCGGAGTCACCTAGTGCAG,37300 fluorescence intensity (a.u.)
14,GTATGGATCACCTGATTAATTGGGCCGTCGTTCCATTCCCCGGAGTCACCTAGTGCAG,9310 fluorescence intensity (a.u.)
15,GTGTAATTACACTACGATTGTACTGTAATTACATCTGTCACGGAGTCACCTAGTGCAG,29900 fluorescence intensity (a.u.)
16,CAAATTAACTGGAAATTTTGAAGCATCCATGTTCTGTGAGCGGAGTCACCTAGTGCAG,46600 fluorescence intensity (a.u.)
17,GGCTTTCCAGTTGATAAATCAATCATCATCCCCTTGATCGCGGAGTCACCTAGTGCAG,8410 fluorescence intensity (a.u.)
18,TCGCCAATGATTGATCGCCTCATTCCCTCCTCCTCCTCCTCGGAGTCACCTAGTGCAG,57300 fluorescence intensity (a.u.)
19,ATTAATTATCAGTGAGCACAAGCCTGGCATGTAAATCATGCGGAGTCACCTAGTGCAG,24800 fluorescence intensity (a.u.)
20,CTGACTGGCTCTGATTAATTAATTGATGATCGATCGAGCGCGGAGTCACCTAGTGCAG,49800 fluorescence intensity (a.u.)
21,GGAGATTGACACGTTGGTCTACGTGCCTATGCGTGTGTTCCGGAGTCACCTAGTGCAG,55600 fluorescence intensity (a.u.)

row,Sequence,binding signal
1,CACCCAATCACAATCCAACCCACGCCATTGCAACCAAATTCGGAGTCACCTAGTGCAG,4130 fluorescence intensity (a.u.)
2,TTGATACTCTGATGATTGTAAAGTAAATTGTTTGAAATTTCGGAGTCACCTAGTGCAG,9650 fluorescence intensity (a.u.)
3,ACAAATTAGCTATTATATTGGCTATAGATGATTTGGAGTACGGAGTCACCTAGTGCAG,42300 fluorescence intensity (a.u.)
4,GTAGCAAATTTACAAATTTGCAGGGCTAGCTGTTGCGGTGCGGAGTCACCTAGTGCAG,11100 fluorescence intensity (a.u.)
5,CCATTAATTATGTTGGACATAATTAAGAGAATTTGCTAAACGGAGTCACCTAGTGCAG,52300 fluorescence intensity (a.u.)
6,TTTCAAATCTCAAATTGAAAGTTTTCAAAATTTTCAAATCCGGAGTCACCTAGTGCAG,3760 fluorescence intensity (a.u.)
7,TAGTCTTGATTGATTGGCAGATGACAGCATAATAGCCGTACGGAGTCACCTAGTGCAG,65200 fluorescence intensity (a.u.)
8,CGCGTGTGGTGATTGGCTGGCTCTTTGCCTCATCATGGGCCGGAGTCACCTAGTGCAG,34100 fluorescence intensity (a.u.)
9,AGTCATCAAAATTACGCATGTAATTAGTATATATAATTATCGGAGTCACCTAGTGCAG,9910 fluorescence intensity (a.u.)
10,CTCAATAATTAAGTTCTTGATTAACATTGATATTACTTTCCGGAGTCACCTAGTGCAG,24600 fluorescence intensity (a.u.)
11,TCACGATTAATTATATCATCATTTTGTATCCTTTGATTTCCGGAGTCACCTAGTGCAG,25200 fluorescence intensity (a.u.)
12,CTTTAATTTCTTCTTCTTTTCCACATATAATAATAATATACGGAGTCACCTAGTGCAG,4030 fluorescence intensity (a.u.)
13,TGTGATTGGTAATTGCCGAACTATTTGAAAATGGTGCGTGCGGAGTCACCTAGTGCAG,62300 fluorescence intensity (a.u.)
14,TGATTTGATTTTCAGTTTTGCACCATGCGATCGATCGAGACGGAGTCACCTAGTGCAG,4320 fluorescence intensity (a.u.)
15,GCTAATTAACTGTGATTGCAAGAAGGAAAACCATAGAAGGCGGAGTCACCTAGTGCAG,53800 fluorescence intensity (a.u.)
16,TGGACAACAATTCTTGATTGAATTTAATTAACGGATAACGCGGAGTCACCTAGTGCAG,28000 fluorescence intensity (a.u.)
17,TAAACTGATATAAGTGCCTAAATTTGGATTGAGGGTGGTGCGGAGTCACCTAGTGCAG,8300 fluorescence intensity (a.u.)
18,GTTTTAAATTAATATATCTCGCGGAATATTAGAGCAAACGCGGAGTCACCTAGTGCAG,12600 fluorescence intensity (a.u.)
19,ATTTAACGTCATTTATAAACATATACTAGATACTAGTAATCGGAGTCACCTAGTGCAG,3890 fluorescence intensity (a.u.)
20,ATGTAAATCAATTGTTTAGTGTTGGATCTATAAGCAACATCGGAGTCACCTAGTGCAG,4370 fluorescence intensity (a.u.)
21,GCTAATTATAGTTTAATTAGGCTTAATAAATTTACAGTTTCGGAGTCACCTAGTGCAG,42300 fluorescence intensity (a.u.)
